Experimental data as given in the antibiotic and cytotoxicity screens of Wong et al. (2023).
Out of some 39,000 compounds screened, about 1,500 (3.8%) were called active. What follows is part of a selection rich in actives, with near analogues and random picks from the rest.

Test system: HSkMC (human skeletal muscle cells)
Experiment: cytotoxicity call (relative viability < 0.9)
Conditions: 10 µM

| SMILES | cytotoxicity call |
| --- | --- |
| C[C@H](CO)N1C[C@H](C)[C@H](CN(C)Cc2ccc(C(=O)Nc3ccccc3N)cc2)OCCCC[C@H](C)Oc2ccc(NC(=O)C3CCCCC3)cc2C1=O | inactive |
| CC(C)C#Cc1cnc2c(c1)C(=O)N([C@@H](C)CO)C[C@H](C)[C@H](CN(C)C(=O)c1ccc3c(c1)OCO3)O2 | inactive |
| C[C@@H]1CCCCO[C@H](CN(C)Cc2ccccc2)[C@@H](C)CN([C@H](C)CO)C(=O)c2cc(NC(=O)Nc3cccc4ccccc34)ccc2O1 | inactive |
| C[C@H](CO)N1C[C@H](C)[C@H](CN(C)Cc2ccc(Cl)c(Cl)c2)Oc2ccc(NC(=O)Cc3cn(C)c4ccccc34)cc2C1=O | active |
| C[C@@H]1CN([C@@H](C)CO)C(=O)c2cc(NS(=O)(=O)c3ccc(F)cc3)ccc2O[C@H]1CN(C)Cc1ccc(Cl)c(Cl)c1 | active |
| C[C@H](CO)N1C[C@H](C)[C@H](CN(C)Cc2ccccc2F)Oc2cc(C#CCN(C)C)ccc2S1(=O)=O | inactive |
| C[C@H](CO)N1C[C@H](C)[C@@H](CN(C)C(=O)NC2CCCCC2)Oc2c(NC(=O)Nc3ccc(C(F)(F)F)cc3)cccc2C1=O | inactive |
| CO[C@@H]1CN(C)C(=O)c2ccc(NC(=O)CN(C)C)cc2OC[C@@H](C)N(C(=O)c2ccncc2)C[C@H]1C | inactive |
| COCCNC(=O)C[C@H]1CC[C@@H]2[C@H](COC[C@H](O)CN2C(=O)Nc2ccc3c(c2)OCO3)O1 | inactive |
| C[C@H]1CN([C@@H](C)CO)C(=O)c2cccc(NC(=O)Nc3ccccc3)c2O[C@@H]1CN(C)Cc1ccc(-c2ccccc2)cc1 | inactive |
| C[C@H](CO)N1C[C@H](C)[C@H](CN(C)C(=O)Nc2ccc(F)cc2)OCCCC[C@H](C)Oc2ccc(NC(=O)Nc3ccc4c(c3)OCO4)cc2C1=O | inactive |
| C[C@@H]1CCCCO[C@H](CN(C)C(=O)Nc2ccc(F)cc2)[C@@H](C)CN([C@@H](C)CO)C(=O)c2cc(NC(=O)CCC(F)(F)F)ccc2O1 | inactive |
| C[C@@H]1CCCCO[C@H](CN(C)C(=O)c2ccccc2)[C@@H](C)CN([C@@H](C)CO)C(=O)c2cc(NC(=O)NC3CCCCC3)ccc2O1 | inactive |
| C[C@@H]1CN([C@H](C)CO)C(=O)Cc2cc(NC(=O)Nc3ccc(C(F)(F)F)cc3)ccc2O[C@@H]1CN(C)Cc1ccncc1 | inactive |
| Cn1nnc(NCc2ccccc2)n1 | inactive |
| C[C@@H]1CN([C@H](C)CO)C(=O)c2cccc(NC(=O)C3CC3)c2O[C@H]1CN(C)S(=O)(=O)c1ccc(Cl)cc1 | inactive |
| C[C@@H]1CN([C@@H](C)CO)C(=O)c2cc(NC(=O)Nc3ccccc3)ccc2O[C@H]1CN(C)S(C)(=O)=O | inactive |
| COc1ccc(NC(=O)Nc2cccc3c2O[C@@H](CN(C)C(=O)Nc2ccc(C(F)(F)F)cc2)[C@@H](C)CN([C@@H](C)CO)C3=O)cc1 | inactive |
| Cn1cc(C(F)(F)F)ccc1=S | inactive |
| C[C@@H]1CN([C@H](C)CO)C(=O)c2c(c3ccccc3n2C)-c2ccccc2CO[C@H]1CN(C)Cc1ccccc1C(F)(F)F | active |
| C[C@H]1CN([C@@H](C)CO)C(=O)Cc2cc(NS(=O)(=O)c3ccc(F)cc3)ccc2O[C@H]1CN(C)Cc1ccc(-c2ccccc2)cc1 | active |
| C[C@H]1CN([C@@H](C)CO)C(=O)c2cc(NC(=O)Nc3ccc(C(F)(F)F)cc3)ccc2O[C@@H]1CN(C)Cc1ccc(C(F)(F)F)cc1 | active |
| C[C@@H]1CN([C@@H](C)CO)C(=O)c2cccc(NS(=O)(=O)c3ccc(Cl)cc3)c2O[C@@H]1CN(C)Cc1ccc(-c2ccccc2)cc1 | active |

| SMILES | cytotoxicity call |
| --- | --- |
| C[C@@H]1CN([C@H](C)CO)C(=O)c2cc(NS(=O)(=O)c3ccc(Cl)cc3)ccc2O[C@@H]1CN(C)Cc1ccc(Oc2ccccc2)cc1 | active |
| COc1ccc(S(=O)(=O)Nc2ccc3c(c2)C(=O)N([C@H](C)CO)C[C@H](C)[C@@H](CN(C)C(=O)Nc2c(C)noc2C)OCCCC[C@H](C)O3)cc1 | inactive |
| Cc1ccc(S(=O)(=O)N(C)C[C@@H]2Oc3c(NS(C)(=O)=O)cccc3C(=O)N([C@H](C)CO)C[C@H]2C)cc1 | inactive |
| CCCC[P+](CCCC)(CCCC)Cc1ccc(NC(=O)[C@H](Cc2ccc3ccccc3c2)N/C(=N/C2CCCCC2)NC2CCCCC2)cc1 | inactive |
| O=c1[nH]c(=O)n([C@H]2C[C@H](O)[C@@H](CO)O2)cc1C(F)(F)F | inactive |
| C[C@H]1CN([C@@H](C)CO)C(=O)c2cccc(NC(=O)Nc3ccc(C(F)(F)F)cc3)c2O[C@@H]1CN(C)C(=O)Nc1ccc(C(F)(F)F)cc1 | active |
| Cc1ccc(-c2ccc3c(c2)O[C@H](CN(C)C(=O)Nc2ccc(C(F)(F)F)cc2)[C@@H](C)CN([C@H](C)CO)S3(=O)=O)cc1 | inactive |
| Nc1nc(=O)c2nc(C(=O)O)cnc2[nH]1 | inactive |
| COc1ccc(CN(C)C[C@@H]2Oc3ccc(NC(=O)Nc4ccc(C(F)(F)F)cc4)cc3CC(=O)N([C@H](C)CO)C[C@@H]2C)cc1 | active |
| C[C@H](NC(=O)[C@@H]1N[C@@H]2c3ccc(-c4ccc(C(=O)N(C)C)cc4)c(=O)n3C[C@@H]2[C@H]1CO)c1ccccc1 | inactive |
| C=CCC[C@@H](Cc1ccc(F)cc1)C(=O)OC[C@@H]1CCCN1C(=O)[C@@H](CC=C)CC(=O)N(CCO)Cc1ccccc1 | inactive |
| COc1ccc(C#Cc2ccc3c(c2)[C@]2(C(=O)N3)[C@H](C(N)=O)[C@H]3C(=O)O[C@H](c4ccccc4)[C@H](c4ccccc4)N3[C@@H]2c2ccccc2OCCO)cc1 | active |
| Cc1noc(C)c1NC(=O)Nc1ccc2c(c1)C(=O)N([C@H](C)CO)C[C@H](C)[C@H](CN(C)Cc1ccncc1)OCCCC[C@H](C)O2 | inactive |
| Cc1ccc(/C=N/N(C)C2=NCCN2)o1 | inactive |
| C[C@H](CO)N1C[C@H](C)[C@@H](CN(C)S(=O)(=O)c2ccc(F)cc2)Oc2c(NC(=O)Nc3ccc(C(F)(F)F)cc3)cccc2C1=O | inactive |
| C[C@@H]1CN([C@@H](C)CO)C(=O)Cc2cc(NC(=O)Nc3ccc(C(F)(F)F)cc3)ccc2O[C@@H]1CN(C)S(C)(=O)=O | inactive |
| C[C@@H]1CN([C@@H](C)CO)C(=O)c2cccc(NC(=O)c3ccc(-c4nccs4)cc3)c2O[C@@H]1CN(C)C(=O)Nc1ccc(C(F)(F)F)cc1 | inactive |
| C[C@@H]1CN([C@H](C)CO)C(=O)c2cc(NC(=O)Cc3cn(C)c4ccccc34)ccc2O[C@H]1CN(C)C(=O)Nc1ccc(C(F)(F)F)cc1 | inactive |
| C[C@H]1CN([C@@H](C)CO)C(=O)Cc2cc(NS(=O)(=O)c3ccc(Cl)cc3)ccc2O[C@H]1CN(C)Cc1ccc(Oc2ccccc2)cc1 | active |
| Cc1ccc(S[C@]2(C(=O)O)CC(=O)N(Cc3ccccc3C(F)(F)F)[C@@H]2c2ccc(CO)cc2)cc1 | inactive |
| C=CCOC(=O)[C@H]1[C@@H]2C(=O)O[C@@H](c3ccccc3)[C@@H](c3ccccc3)N2[C@@H](c2ccc(OCCOC(=O)[C@@H]3C[C@@H]4C(=O)N[C@@H](CCCC[N+](C)(C)C)C(=O)N4[C@@H]3c3cccc(OCCO)c3)cc2)[C@]12C(=O)Nc1ccc(I)cc12 | inactive |
| O=C(C[C@H]1C[C@H]2c3cc(NS(=O)(=O)c4ccc(F)cc4)ccc3O[C@H]2[C@@H](CO)O1)N1CCCCC1 | inactive |
| O=C1O[C@@H](c2ccccc2)[C@@H](c2ccccc2)N2[C@@H](c3ccc(OCCO)cc3)[C@]3(C(=O)Nc4ccc(C#CC5(O)CCCCCC5)cc43)[C@@H](C(=O)Nc3nc4ccccc4s3)[C@H]12 | inactive |

| SMILES | cytotoxicity call |
| --- | --- |
| C[C@]12CC[C@@H]3[C@]4(C=C[C@@]5(C=C4C(=O)C4CCCCC4)C[C@@H](O)CC[C@]35C)[C@@H]1CC[C@@]2(O)CN1CCC(n2c(=O)[nH]c3ccccc32)CC1 | inactive |
| C[C@@H]1CCCCO[C@H](CN(C)Cc2ccc(C(=O)O)cc2)[C@H](C)CN([C@H](C)CO)C(=O)c2cc(NC(=O)Nc3ccc(C(F)(F)F)cc3)ccc2O1 | inactive |
| C=CC[C@H](CC(=O)N(CCO)Cc1ccccc1)C(=O)N[C@@H](COC(=O)[C@H](CC=C)CC(=O)OC(C)(C)C)Cc1c[nH]c2ccccc12 | inactive |
| [N-]=[N+]=NCCOCCNC(=O)CCCOc1ccc(CS(=O)c2nnc(-c3ccc(F)cc3)o2)nc1 (stereo unspecified) | active |
| COc1ccc(S(=O)(=O)N(C)C[C@H]2Oc3c(NC(=O)c4cc(C)nn4C)cccc3C(=O)N([C@H](C)CO)C[C@H]2C)cc1 | inactive |
| C[C@@H]1CN([C@H](C)CO)C(=O)c2cc(NC(=O)Nc3ccc(C(F)(F)F)cc3)ccc2O[C@@H]1CN(C)S(=O)(=O)c1ccc(F)cc1 | active |
| O=C(O)c1cn(C2CC2)c2cc(N3CCC(O)(COc4ccc(N5C[C@H](CO)OC5=O)cc4F)CC3)c(F)cc2c1=O | inactive |
| O=C1CN(S(=O)(=O)Cc2ccccc2)C[C@H]2[C@@H](c3ccc(C#Cc4cccc(F)c4)cc3)[C@@H](CO)N12 | inactive |
| C[C@@H]1CN([C@@H](C)CO)C(=O)Cc2cc(NC(=O)CCCCCC(=O)Nc3ccccc3N)ccc2O[C@@H]1CN(C)CC1CCCCC1 | inactive |
| O=C(N[C@@H](c1cccnc1)c1ccc2c(c1)OCO2)C1CCN(CCOc2ccc(Cl)cc2Cl)CC1 | inactive |
| C[C@H](CO)N1C[C@H](C)[C@@H](CN(C)C(=O)Nc2ccc(C(F)(F)F)cc2)Oc2c(NS(=O)(=O)c3ccc(Cl)cc3)cccc2C1=O | inactive |
| Cc1noc(C)c1NC(=O)Nc1cccc2c1O[C@@H](CN(C)C(=O)NC(C)C)[C@@H](C)CN([C@@H](C)CO)C2=O | inactive |
| C[C@H]1CN([C@@H](C)CO)C(=O)c2cc(NS(=O)(=O)c3ccccc3)ccc2O[C@H]1CN(C)CC1CC1 | inactive |
| C[C@@H]1CCCCO[C@H](CN(C)C(=O)NC2CCCCC2)[C@@H](C)CN([C@@H](C)CO)C(=O)c2cc(NC(=O)C3CCCCC3)ccc2O1 | inactive |
| CCCNC(=O)[C@@]1(Sc2ccc(C)cc2)CC(=O)N(Cc2ccccc2C(F)(F)F)[C@@H]1c1ccc(CO)cc1 | inactive |
| CCN1C(C)(C)CC(Oc2ccc(C(=O)Nc3ccc(NC(=O)Nc4cc(C(C)(C)C)on4)cc3)nc2)CC1(C)C | active |
| Nc1ncnc2c1ncn2[C@H]1O[C@@H](CO)[C@H](O)[C@@H]1O | inactive |
| Cc1noc(C)c1NC(=O)N(C)C[C@@H]1OCCCC[C@@H](C)Oc2ccc(NC(=O)Cc3ccccc3)cc2C(=O)N([C@H](C)CO)C[C@H]1C | inactive |
| O=C(N1CCOCC1)[C@]1(CCS(=O)(=O)c2ccccc2)N=C(c2ccc(OCCCO)cc2)O[C@@H]1c1ccccc1 | inactive |
| Cc1ccc(NC(=O)Nc2cc(C(F)(F)F)ccc2F)cc1Nc1ccc2c(c1)NC(=O)/C2=C\c1ccc[nH]1 | active |
| COC(=O)C1=C(C)NC(C)=C(C(=O)NCCCN2CCC(c3ccccc3)(c3ccccc3)CC2)[C@@H]1c1ccc([N+](=O)[O-])cc1 | inactive |
| C[C@H]1CN([C@@H](C)CO)C(=O)c2c(c3ccccc3n2C)-c2ccccc2CO[C@@H]1CN(C)C(=O)NC1CCCCC1 | inactive |
| C[C@H]1CCCCO[C@@H](CN(C)S(=O)(=O)c2ccc(F)cc2)[C@@H](C)CN([C@@H](C)CO)C(=O)c2cc(NS(=O)(=O)c3cn(C)cn3)ccc2O1 | inactive |
